Assay results: PubChem BioAssay
For part of these data: Measured potencies and affinities stand elsewhere. The source made the active and inactive calls. Unless noted, no rule for the calls is given here.

Assays:
[1] = antimalarial activity against Dd2 strain (AID 2302;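 active = growth inhibition above 50% at the single 2 µM test dose, taken to imply half-maximal potency below 2 µM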;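 also: 0% = DMSO untreated growth and 100% = chloroquine plus artemisinin killed control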); conditions: P. falciparum Dd2 in RBCs, LDH growth readout, 72 h; at 2 µM; active compounds read high
[2] = HepG2 cytotoxicity, primary screen, cytotoxicity control for P. falciparum antimalarial project, cell-based, ATP luminescence (AID 2303;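 active = inhibition above 50%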;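 also: 0% = DMSO wells and 100% = digitonin-killed cells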); conditions: HepG2 viability, 24-48 h, at 10 µM, active compounds read high
[3] = target: L-lactate dehydrogenase (Plasmodium falciparum (isolate CDC / Honduras)) (UniProt Q27743); experiment: PfLDH activity inhibition – cell lysate, 3D7 strain, counter-screen for P. falciparum growth inhibition project (AID 2304);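 also: 0% = vehicle and 100% = reference inhibitor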; conditions: P. falciparum 3D7 crude extract, LDH APAD/NBT absorbance; at 2 µM; active compounds read high
Sequence of L-lactate dehydrogenase (Plasmodium falciparum (isolate CDC / Honduras)) (Q27743 whole entry, looked up): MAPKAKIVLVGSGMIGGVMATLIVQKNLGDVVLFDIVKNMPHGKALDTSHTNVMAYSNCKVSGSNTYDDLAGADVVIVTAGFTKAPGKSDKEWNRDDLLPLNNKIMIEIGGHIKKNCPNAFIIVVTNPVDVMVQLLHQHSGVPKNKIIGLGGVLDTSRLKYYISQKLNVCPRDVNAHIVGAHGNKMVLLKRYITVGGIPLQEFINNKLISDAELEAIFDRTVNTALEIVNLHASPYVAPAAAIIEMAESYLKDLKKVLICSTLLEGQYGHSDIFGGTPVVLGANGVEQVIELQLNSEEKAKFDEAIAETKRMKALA

[4] = inhibition of 3D7 malaria parasite growth – strain 3D7 (AID 2306);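 also: 0% = DMSO wells and 100% = chloroquine plus artemisinin control wells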; conditions: P. falciparum 3D7 erythrocytic growth, LDH absorbance, 72 h; at 2 µM; active compounds read high
[5] = target: Calcium-dependent protein kinase 1 (Plasmodium falciparum (isolate 3D7)) (UniProt P62344); experiment: PfCDPK1 kinase inhibitors, biochemical, TCAMS library (AID 1159585; cut-off not given, nearly all actives have IC50 up to about 0.98 µM;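 also: inhibitors leave more ATP so luminescence rises with inhibition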); conditions: recombinant PfCDPK1, Kinase-Glo ATP depletion luminescence
Sequence of Calcium-dependent protein kinase 1 (Plasmodium falciparum (isolate 3D7)) (P62344 whole entry, looked up): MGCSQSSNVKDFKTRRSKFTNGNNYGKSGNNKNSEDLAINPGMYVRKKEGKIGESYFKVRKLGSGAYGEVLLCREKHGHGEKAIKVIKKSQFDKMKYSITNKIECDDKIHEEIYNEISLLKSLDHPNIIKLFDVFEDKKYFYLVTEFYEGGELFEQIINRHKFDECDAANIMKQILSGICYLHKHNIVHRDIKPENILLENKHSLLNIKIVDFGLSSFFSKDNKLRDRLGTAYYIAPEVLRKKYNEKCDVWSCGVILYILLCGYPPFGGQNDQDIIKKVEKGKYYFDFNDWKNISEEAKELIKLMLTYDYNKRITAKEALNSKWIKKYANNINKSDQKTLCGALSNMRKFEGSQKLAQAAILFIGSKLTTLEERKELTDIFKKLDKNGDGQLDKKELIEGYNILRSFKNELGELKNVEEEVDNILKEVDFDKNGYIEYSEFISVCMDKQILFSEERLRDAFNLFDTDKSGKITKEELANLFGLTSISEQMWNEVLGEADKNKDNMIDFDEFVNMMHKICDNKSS

[6] = target: Plasmodium falciparum protein kinase 6 (PK6, PF3D7_1337100) (UniProt Q8IDW1); experiment: PfPK6 kinase inhibitors, biochemical, TCAMS library (AID 1159586); conditions: recombinant PfPK6, Kinase-Glo ATP depletion luminescence
Sequence of Plasmodium falciparum protein kinase 6 (PK6, PF3D7_1337100) (Q8IDW1 1-305): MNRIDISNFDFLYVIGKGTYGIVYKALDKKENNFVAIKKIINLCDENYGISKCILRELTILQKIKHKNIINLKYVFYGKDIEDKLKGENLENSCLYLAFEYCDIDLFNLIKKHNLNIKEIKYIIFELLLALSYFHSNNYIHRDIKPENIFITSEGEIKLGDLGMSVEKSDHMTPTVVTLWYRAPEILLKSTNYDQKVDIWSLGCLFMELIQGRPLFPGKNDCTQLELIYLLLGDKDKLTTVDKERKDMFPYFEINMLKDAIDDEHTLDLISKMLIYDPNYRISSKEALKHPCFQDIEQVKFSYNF

[7] = target: Protein kinase 7 (PK7), Plasmodium falciparum 3D7 (PF3D7_0213400) (UniProt Q7YTF7); experiment: inhibition of Plasmodium PK7 catalytic activity – biochemical, TCAMS antimalarial set, Kinase-Glo luminescence (AID 1159587); conditions: recombinant PfPK7, Kinase-Glo ATP depletion luminescence
Sequence of Protein kinase 7 (PK7), Plasmodium falciparum 3D7 (PF3D7_0213400) (Q7YTF7 1-343): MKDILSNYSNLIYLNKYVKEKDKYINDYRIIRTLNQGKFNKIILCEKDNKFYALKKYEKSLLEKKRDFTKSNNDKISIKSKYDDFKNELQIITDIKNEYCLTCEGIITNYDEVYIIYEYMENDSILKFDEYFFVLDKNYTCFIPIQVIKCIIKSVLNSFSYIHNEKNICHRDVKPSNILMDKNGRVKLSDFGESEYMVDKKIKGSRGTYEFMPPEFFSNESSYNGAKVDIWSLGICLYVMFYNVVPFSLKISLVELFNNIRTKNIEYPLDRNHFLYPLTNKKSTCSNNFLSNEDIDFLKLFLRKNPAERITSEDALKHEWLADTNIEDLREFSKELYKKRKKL

[8] = target: Calcium-dependent protein kinase 4 (Plasmodium falciparum (isolate 3D7)) (UniProt Q8IBS5); experiment: PfCDPK4 kinase inhibitors, biochemical, TCAMS library (AID 1159588; cut-off not given, nearly all actives have IC50 up to about 0.91 µM); conditions: recombinant PfCDPK4, Kinase-Glo ATP depletion luminescence
Sequence of Calcium-dependent protein kinase 4 (Plasmodium falciparum (isolate 3D7)) (Q8IBS5 whole entry, looked up): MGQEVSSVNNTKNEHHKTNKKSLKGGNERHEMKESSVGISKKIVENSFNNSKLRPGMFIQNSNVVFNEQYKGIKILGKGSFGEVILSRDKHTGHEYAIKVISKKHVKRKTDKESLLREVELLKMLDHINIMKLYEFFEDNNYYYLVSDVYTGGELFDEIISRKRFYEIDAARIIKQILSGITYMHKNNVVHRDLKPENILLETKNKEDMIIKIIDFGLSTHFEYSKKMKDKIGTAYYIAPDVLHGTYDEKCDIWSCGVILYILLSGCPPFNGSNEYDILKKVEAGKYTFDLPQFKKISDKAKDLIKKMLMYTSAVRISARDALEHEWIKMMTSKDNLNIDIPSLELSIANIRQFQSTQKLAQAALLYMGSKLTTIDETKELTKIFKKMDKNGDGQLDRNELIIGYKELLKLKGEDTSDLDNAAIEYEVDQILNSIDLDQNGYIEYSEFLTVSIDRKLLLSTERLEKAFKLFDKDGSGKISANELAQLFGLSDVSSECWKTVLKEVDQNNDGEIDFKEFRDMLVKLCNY

N#Cc1cccc(NC(=O)Nc2cccc(-c3cccc(-c4nc5ccccc5[nH]4)c3)c2)c1
inactive: inhibition [2] 46% | inhibition [3] 3% | outcome [5] | outcome [6] | outcome [7] | outcome [8]
active: growth inhibition [1] 96% | growth inhibition [4] 100%

Clc1cccc(C=NNc2ccnc3ccccc23)c1
active: growth inhibition [4] 102%
inactive: growth inhibition [1] 44% | inhibition [2] 5% | inhibition [3] 4% | outcome [5] | outcome [6] | outcome [7] | outcome [8]

Cc1ccccc1OCCCON1C(N)=NC(N)=NC1(C)C
inactive: inhibition [3] 4% | outcome [5] | outcome [6] | outcome [7] | outcome [8]
active: growth inhibition [1] 97% | inhibition [2] 66% | growth inhibition [4] 95%

N#Cc1ccc(NC(=NC2Cc3ccccc3C2)Nc2cccc(Cl)c2Cl)c(O)c1
active: growth inhibition [1] 77% | growth inhibition [4] 94%
inactive: inhibition [2] 15% | inhibition [3] -10% | outcome [5] | outcome [6] | outcome [7] | outcome [8]

Cc1cc2ccccc2c(CON2C(N)=NC(N)=NC2(C)C)c1C
inactive: growth inhibition [1] 31% | inhibition [3] -3% | outcome [5] | outcome [6] | outcome [7] | outcome [8]
active: inhibition [2] 65% | growth inhibition [4] 93%

COc1ccc2ncc(F)c(CCN3CC[C@@H](CNCc4ccc5c(c4C)OCCO5)C3)c2n1
inactive: growth inhibition [1] 11% | inhibition [2] 17% | inhibition [3] 1% | outcome [5] | outcome [6] | outcome [7] | outcome [8]
active: growth inhibition [4] 94%

CCN(CC)CCCC(C)Nc1c2ccccc2nc2ccc3ccccc3c12 (stereo not drawn)
inactive: inhibition [2] 24% | inhibition [3] 1% | outcome [5] | outcome [6] | outcome [7] | outcome [8]
active: growth inhibition [1] 89% | growth inhibition [4] 100%

CCN(CCCN1CCCCC1)c1cc(C)nc(Nc2ccc(Cl)c(C(F)(F)F)c2)n1
inactive: inhibition [2] 43% | inhibition [3] 2% | outcome [5] | outcome [6] | outcome [7] | outcome [8]
active: growth inhibition [1] 55% | growth inhibition [4] 96%

COc1cccc(CC(=O)NC2CCN(c3ccnc4cc(Cl)ccc34)C2)c1 (stereo not drawn)
inactive: inhibition [2] 9% | inhibition [3] -2% | outcome [5] | outcome [6] | outcome [7] | outcome [8]
active: growth inhibition [1] 85% | growth inhibition [4] 101%

COCCn1c(C)cc(C(=O)CN2C(=O)NC(C)(c3ccc(C(C)(C)C)cc3)C2=O)c1C (stereo not drawn)
active: growth inhibition [1] 96% | growth inhibition [4] 97%
inactive: inhibition [2] 7% | inhibition [3] 1% | outcome [5] | outcome [6] | outcome [7] | outcome [8]

Cc1cccc2[nH]c(-c3ccc(-c4ccc(CNCc5ccccc5)cc4)cc3)nc12
inactive: inhibition [2] 5% | inhibition [3] -2% | outcome [5] | outcome [6] | outcome [7] | outcome [8]
active: growth inhibition [1] 90% | growth inhibition [4] 99%

O=C1CCCC1Sc1nc2ccccc2c(=O)n1-c1ccc(Cl)c(Cl)c1 (stereo not drawn)
inactive: growth inhibition [1] 42% | inhibition [2] 10% | inhibition [3] 0% | outcome [5] | outcome [6] | outcome [7] | outcome [8]
active: growth inhibition [4] 97%

COc1ccc2c(Nc3ccc(N4CCN(C)CC4)cc3)cc(C)nc2c1
active: growth inhibition [4] 101%
inactive: growth inhibition [1] 9% | inhibition [2] 23% | inhibition [3] -2% | outcome [5] | outcome [6] | outcome [7] | outcome [8]

O=C(NCc1ccccc1S(=O)c1ccccc1CO)C(F)(F)F (stereo not drawn)
active: inhibition [2] 50% | growth inhibition [4] 98%
inactive: growth inhibition [1] 2% | inhibition [3] 0% | outcome [5] | outcome [6] | outcome [7] | outcome [8]

CSc1cccc(NC(=O)Nc2ccc(I)c(OCCN(C)C)c2)c1
inactive: growth inhibition [1] 19% | inhibition [2] 14% | inhibition [3] -1% | outcome [5] | outcome [6] | outcome [7] | outcome [8]
active: growth inhibition [4] 97%

COc1cccc(OC)c1CN1CCC(N(C)CCCCCCCCN2CCC(OC(=O)Nc3ccccc3-c3ccccc3)CC2)CC1
inactive: inhibition [3] 1% | outcome [5] | outcome [6] | outcome [7] | outcome [8]
active: growth inhibition [1] 100% | inhibition [2] 100% | growth inhibition [4] 99%

O=C(/C=C/c1ccc(Cl)cc1)NCCCCCN1CCN(C(=O)Nc2ccc(Cl)c(C(F)(F)F)c2)CC1
inactive: growth inhibition [1] 5% | inhibition [2] 18% | inhibition [3] 8% | outcome [5] | outcome [6] | outcome [7] | outcome [8]
active: growth inhibition [4] 94%

Cc1noc(C)c1-c1ccc2c(Nc3ccc(C#N)cc3)c(C(N)=O)cnc2c1
inactive: inhibition [2] 6% | inhibition [3] 7% | outcome [5] | outcome [6] | outcome [7] | outcome [8]
active: growth inhibition [1] 73% | growth inhibition [4] 97%

COc1ccc(-c2c(-c3ccc(OCc4ccccc4)cc3O)n[nH]c2C(F)(F)F)cc1
active: growth inhibition [1] 57% | growth inhibition [4] 93%
inactive: inhibition [2] 49% | inhibition [3] 2% | outcome [5] | outcome [6] | outcome [7] | outcome [8]

CC(=O)c1ccc2c(c1)CCN(CCC1CCC(NC(=O)c3cc4ccccc4[nH]3)CC1)CC2 (stereo not drawn)
active: inhibition [2] 64% | growth inhibition [4] 86%
inactive: growth inhibition [1] 47% | inhibition [3] 2% | outcome [5] | outcome [6] | outcome [7] | outcome [8]

Nc1nccc(-c2ccc3c(-c4cccc(F)c4)cnc(N)c3c2)n1
inactive: growth inhibition [1] 44% | inhibition [2] 41% | inhibition [3] 5% | outcome [5] | outcome [6] | outcome [7] | outcome [8]
active: growth inhibition [4] 93%
